# Rab9 prom act – qHTS Assay for Rab9 Promoter Activators; Huh7 Rab9 promoter-luciferase reporter, luminescence, 24 h; Potency, µM (highest dose often 9.22 µM), for inactives: top-dose activation, negative = inhibition, usual class: activators; 2.8% of 320,000 active; further: % of control where 0% means no effect; nearly all actives have a fitted effect of over 60% in size
#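 Measured in stably transfected Huh7 cells bearing a Rab9 promoter–luciferase construct: 24 h compound treatment at 37 °C, followed by luminescence detection.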
# ELG1 DNA repair – qHTS screen for small molecules that inhibit ELG1-dependent DNA repair in human embryonic kidney (HEK293T) cells expressing luciferase-tagged ELG1 | HEK293T ELG1-luciferase reporter, luminescence, 16 h; DNA damage induced by 5-fluorouridine | 2.3% of 330,000 active | Potency, µM (doses to about 46.1 µM), inactives show at the top dose activity change, negative = inhibition, actives largely listed as inhibitors; further: on the % scale 0 is the no-effect control and ±100 the full control effect; nearly all actives have a fitted effect of over 55% in size
#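 5-Fluorouridine DNA damage + compound/DMSO, 2,000 cells/well, 16 h, 37 °C/5% CO2. ONE-Glo, 30 min RT, luminescence. Readout = decrease in reporter signal.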
# FLuc counter – qHTS profiling assay for firefly luciferase inhibitor/activator using purifed enzyme and Km concentrations of substrates (counterscreen for miR-21 project) | purified FLuc, Km substrates, luminescence inhibition | Potency, µM (series often up to 57.5 µM), for inactives: at the top dose activity change, negative = inhibition, hits mostly inhibitors | AID 588342, 2011 | 6.9% of 360,000 active | Luciferin 4-monooxygenase (Photinus pyralis), P08659;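 further: plate controls were vehicle for no effect and reference inhibitor for full effect; nearly all actives have a fitted effect of over 55% in size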
# Target sequence (P08659 whole entry, looked up): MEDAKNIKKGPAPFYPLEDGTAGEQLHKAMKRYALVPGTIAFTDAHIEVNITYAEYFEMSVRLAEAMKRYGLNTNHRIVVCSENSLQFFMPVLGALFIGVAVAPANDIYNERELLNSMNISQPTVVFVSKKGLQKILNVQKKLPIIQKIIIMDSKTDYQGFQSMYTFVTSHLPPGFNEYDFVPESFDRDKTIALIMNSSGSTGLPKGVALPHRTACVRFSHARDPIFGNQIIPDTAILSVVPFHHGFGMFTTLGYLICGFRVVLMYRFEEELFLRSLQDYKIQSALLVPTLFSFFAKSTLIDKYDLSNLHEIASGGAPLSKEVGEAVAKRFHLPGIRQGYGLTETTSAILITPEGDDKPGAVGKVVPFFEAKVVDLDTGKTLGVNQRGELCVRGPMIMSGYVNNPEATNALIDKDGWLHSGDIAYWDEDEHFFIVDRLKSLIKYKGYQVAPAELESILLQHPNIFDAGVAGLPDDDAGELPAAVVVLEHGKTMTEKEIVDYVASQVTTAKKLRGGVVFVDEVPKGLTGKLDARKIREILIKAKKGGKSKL
#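 Purified P. pyralis luciferase (10nM final) with 10uM D-luciferin and 10uM ATP (Km levels) in 50mM Tris acetate pH 7.5, 10mM Mg acetate, 0.01% Tween-20, 0.05% BSA; qHTS 6-point titration, ~60 µM downward; luminescence read.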
# NPC1 promoter act – qHTS Assay for NPC1 Promoter Activators | Huh7 NPC1 promoter luciferase reporter, 24 h | Potency, µM (titrated, usually from 9.22 µM), for inactives: top-dose activation, usual class: activators | 2.4% of 320,000 active | AID 485313, 2010; further: % of control where 0% means no effect; nearly all actives have a fitted effect of over 60% in size
#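 Luciferase expression driven by the NPC1 promoter was measured in stably transfected Huh7 cells after a 24 h compound incubation, using a luciferase reagent and a luminescence read.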
# SMN2 splice up – qHTS Assay for Enhancers of SMN2 Splice Variant Expression; Potency, µM (titrated, usually from 46.1 µM), for the others: top-dose activity change, positive = activation, most hits filed as activators; 2.8% of 210,000 active; HEK293 SMN2-luciferase splicing reporter, luminescence, 30-36 h; AID 1458, 2008; further: % of control where 0% means no effect; nearly all actives have a fitted effect of over 55% in size
#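 qHTS luciferase splicing reporter: luminescence rises when SMN2 exon 7 is included in transfected HEK293 cells. Compound exposure lasted 30-36 h at 37C, with 4.5 mM final sodium butyrate as control, followed by a ONE-Glo read.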
# ELG1 genotox – qHTS screen for small molecules that induce genotoxicity in human embryonic kidney (HEK293T) cells expressing luciferase-tagged ELG1 | HEK293T ELG1-luciferase reporter, luminescence, 16 h | Potency, µM (series often up to 46 µM), without a hit: at the highest dose activity change, positive = activation, most hits filed as activators | 1.3% of 330,000 active; further: % of control where 0% means no effect; nearly all actives have a fitted effect of over 60% in size
#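 DMSO vehicle served as control against compound-treated ELG1-luciferase HEK293T cells; exposure lasted 16 hr at 37 °C and 5% CO2, followed by ONE-Glo luminescence detection after 30 min.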
# Active calls of the source: *; ? = inconclusive; . = not tested or not shown; [ ] = remark or other dose. In the library only some 9.3% were active in any assay of this set; here they are far more common. The call rests on the fitted dose curve; in most records, active means well fitted curve in the direction sought with a large enough effect; inconclusive means small, poorly fitted or top-dose-only effect, or another doubt; inactive means no such curve, though single readings can be large; an effect the other way counts as inactive or inconclusive. Potency means the concentration at half of the fitted maximal effect.
SMILES,Rab9 prom act,ELG1 DNA repair,FLuc counter,NPC1 promoter act,SMN2 splice up,ELG1 genotox
CNc1sc(C(=O)c2ccccc2F)c(N)c1-c1nc2ccccc2s1,4.5µM*,?,8.5µM*,4µM*,?,?
COc1ccc2[nH]c(=O)c(CN(Cc3ccco3)C(c3nnnn3Cc3ccccc3)C(C)C)cc2c1 (configuration not stated),-5%,?,0%,1%,-22%,-27%
Cc1ccc(S(=O)(=O)c2ncccc2N)cc1,-2%[1.84 µM],-6%,-1%,-12%,.,2%
CCN(CC)C(=O)c1cccc(-c2ccc(OC)cc2)c1,11%,?,?,9%,6%,?
CCCNc1ccc(S(=O)(=O)N(CC)CC)cn1,0%,21%,-6%,0%,5.6µM*,-2%
COc1cccc(NC(=O)COc2ccc(C)cc2)c1,12%,?,12µM*,-2%,-51%,?
Cc1cc(NC(=O)C(C)SCC(=O)Nc2cc(C(F)(F)F)ccc2N2CCOCC2)no1 (configuration not stated),1%,-19%,0%,2%,.,3%
CCC(=O)Nc1cccc(-n2nnnc2SCC(=O)NCc2ccco2)c1,2%,7%,3%,5%,-10%,10%
COCCn1c(=O)c(-c2ccc(Cl)cc2)nc2cncnc21,.,.,.,.,-3%,.
COc1cccc(C(=O)NCCSc2c(C)[nH]c3ccccc23)c1OC,0%,23µM*,1%,-4%,.,-12%
COc1ccc(-c2noc(-c3ccccc3C(=O)Nc3cccnc3)n2)cc1,29%,?,13µM*,16%,5%,-9%
COc1ccc(C(=S)NC2CCCCC2)cc1,?,?,12µM*,8%,.,10%
CCOc1ccc(NC(=O)c2cccnc2C(=O)O)cc1,4%,?,?,9%,8%,8%
COc1ccc(-c2cccc(C(=O)Nc3ccc(C)cc3)c2)cc1,3%,18%,-18%,-4%,-1%,0%
COc1ccc(NC(=O)c2cccc(C(=O)Nc3ccc(OC)cc3)n2)cc1,-2%,-6%,5.4µM*,2%,-6%,16%
C=CCSc1nnc(-c2cc3c(s2)-c2ccccc2CC3)o1,?,?,12µM*,0%,?,8%
COc1ccc(N(C)C(=O)c2cc3c(s2)-c2ccc(Cl)cc2S(=O)(=O)C3)c(OC)c1,-8%,21µM*,-1%,-15%,.,-4%[9.26 µM]
O=C(Nc1cccc([N+](=O)[O-])c1)Nc1ccc2c(c1)CCC2,?,?,?,?,.,-1%
CC(C)OC(=O)CC(=O)CSc1nc2c(cc1C#N)CCCCC2,?,?,7.6µM*,14%,?,15µM*
Oc1c(Br)cc(Cl)cc1C=Nc1ccc(N2CCOCC2)cc1,-6%,?,17µM*,0%,.,-5%
Cc1c(NC(=S)NC(=O)c2sc3ccccc3c2Cl)cccc1C(=O)O,?,?,0.76µM*,?,4µM*,?
Cc1ccc(C(=O)Nc2nc(C)c(C)s2)o1,3.2µM*,?,6.7µM*,?,14µM*,?
c1ccc(-c2noc(-c3ccno3)n2)nc1,28%,?,-10%,16%,.,9%
O=C(O)CCCCCN1C(=O)C(O)=C(C(=O)/C=C/c2ccccc2)C1c1cccc([N+](=O)[O-])c1 (configuration not stated),-11%,-10%,-20%,-1%,6%,1%
COc1ccc(NC(=O)CC2Nc3cccc4cccc(c34)NC2=O)cc1 (configuration not stated),-3%,23µM*,-12%,-8%,-18%,-11%
SMILES,Rab9 prom act,ELG1 DNA repair,FLuc counter,NPC1 promoter act,SMN2 splice up,ELG1 genotox
C/C(Cl)=C\Cn1c(Nc2ccc(C)cc2)nc2c1c(=O)n(C)c(=O)n2C,-1%,5.2µM*,7%,-1%,26%,-14%
Cc1ccc(-c2ccc(SCC(=O)Nc3cc(C)on3)nn2)cc1,?,?,-21%,10%,7%,4%
Cc1nccc2[nH]c(=O)c(C(=O)NC3CCCCC3C)cc12 (configuration not stated),13%,?,1%,-1%,13µM*,18%
O=C(CNC(=O)C1CCCCC1)Nc1ccc(Cl)cc1,3%,?,-5%,15%,11µM*,?
COC(=O)c1ccccc1NC(=S)NC(=O)c1ccc2c(c1)OCO2,-3%,20%,-19%,-2%,.,10%
CC(=O)Nc1ccc(C(=O)/C=C/c2ccco2)cc1,22%,?,9.5µM*,13%,16%,11%
COC(=O)[C@H](Cc1c[nH]c2ccccc12)NC(=O)Nc1ccccc1OC,-8%,-7%,6%,3%,.,-7%
CCOc1ccc(NC(=O)C2CCN(c3nnc(-n4c(C)ccc4C)s3)CC2)cc1,.,.,-4%,.,1%,.
CCc1cccc(C)c1NC(=O)Cn1c(=O)n(-c2cccc(C)c2)c(=O)c2c1c1cc(C)ccc1n2C,.,.,-4%,.,.,.
Cc1ccc(C(=O)Nn2c(O)c(C=C3N=c4ccccc4=N3)sc2=S)cc1,6%,26%,?,0%,29%,5%
O=C(NCCc1ccc(F)cc1)c1cccs1,2.5µM*,?,12µM*,2.8µM*,16µM*,?
Cc1c(/C(O)=C2/C(=O)C(=O)N(Cc3cccnc3)C2c2ccccn2)cnn1-c1ccccc1 (configuration not stated),-17%,?,15µM*,-5%,-19%,?
O=C(COC(=O)C1CCN(S(=O)(=O)c2c(Cl)cccc2Cl)CC1)NCc1ccco1,1%,20%,-1%,0%,.,-1%
Cc1ccc(NC(=O)c2cc(C)n(-c3ccccc3)c2C)cc1,?,?,0.054µM*,-2%,-94%,0.23µM*
O=C(NCc1ccc(F)cc1)C(=O)NCC(c1cccs1)S(=O)(=O)c1cccs1 (configuration not stated),.,.,2%,.,.,.
O=C(/C=C/c1ccco1)NC(=S)Nc1ccccn1,2.8µM*,?,13µM*,3.2µM*,?,15%
O=C(N/N=C/c1ccc(OC(=O)c2ccccc2Cl)cc1)c1cc(O)cc(O)c1,4%,-4%,?,-4%,.,1%
COc1ccc(C(=O)NNC(=S)NC(=O)c2ccc(OC)cc2)cc1,5%,-25%,-2%,-3%,.,0%
O=C(Nc1cccnc1)c1ccc(S(=O)(=O)c2ccc(Cl)cc2)cc1,-13%,?,-2%,-7%,-80%,-21%
O=C(Nc1ccccc1)Nc1ccc2c(c1)CCC2,3.5µM*,?,2.7µM*,2.5µM*,.,?
O=C(O)[C@@H]1[C@@H]2C[C@H]3c4[nH]c5ccccc5c4CCN3C[C@@H]2CC[C@@H]1O,.,.,.,.,-7%[20.6 µM],.
CNc1nn(-c2cccc(Cl)c2)nc1N,?,?,24µM*,?,?,11µM*

# Screening results from PubChem.
